The results in this text go back to PubChem BioAssay (NCI).

This is part of a sample that, as a whole, favours compounds with a hit. Of some 83,000 tested, about 20% had one in any assay.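 Single-concentration screen, 48 h exposure, 96-well plates. Endpoint: percent growth. Below 10 = active.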 Active and inactive are the calls of the source.

The experiment deals with HL-60(TB) leukemia. Briefly: NCI-60 one-dose screen, 48 h (100 = growth as untreated, 0 = no growth, -100 = all killed). As to conditions: 10 µM unless noted.
For the compound `COc1cc2c(cc1-c1c(C)noc1C)ncc1nc(C3CCCCC3)n(C3CCC(OC(F)F)CC3)c12` (stereo not given), the growth is -25.1% (active).

With `CN(C)c1ccc2cc(-c3ccc(Cl)c(Cl)c3)c(N)nc2c1`, the growth was 10.5% (inactive).

Consider `Cc1c(C)c2c(c(C)c1NC(=O)/C=C\C(=O)O)CCC(C)(CCCC(C)CCCC(C)CCCC(C)C)O2` (stereo not given), for which the growth is 37.3% (inactive).

Regarding `O=C(CCCNC(=O)c1nc(-c2ccccc2)n(-c2ccccc2)n1)NO`, the growth was 87.9% (inactive).

On to `OC(c1cc(C(F)(F)F)nc2c(C(F)(F)F)cccc12)C1CCCCN1` (stereo not given), for which the growth is 50.3% (inactive).

With `O=C(CCCCCCN1CC(=O)N2[C@@H](c3ccc(Cl)c(Cl)c3)c3[nH]c4ccccc4c3C[C@H]2C1=O)NO`, the growth is -11.8% (active).

Take `CCOC(=O)C1=C(c2ccccc2)NC(=O)NC1CN1C(=O)c2ccccc2C1=O` (stereo not given): the growth is 57.4% (inactive).

On to `COc1cc2ncnc(Nc3ccc(O)cc3)c2cc1OC`, for which the growth is 83.5% (inactive).

For the compound `COC(=O)C(C(C[N+](=O)[O-])c1ccccc1)=P(c1ccccc1)(c1ccccc1)c1ccccc1` (stereo not given), the growth was 80.5% (inactive).

With `Cc1ccc(S(=O)(=O)Nc2ccc(-c3cc(-c4cccc(F)c4)c(C#N)c(=O)[nH]3)cc2)cc1`, the growth is 87% (inactive).

For the compound `O=[N+]([O-])c1ccc(OCCO)cc1`, the growth is 125% (inactive).

For `CC(C)OP(=O)(CCC(=O)c1c[nH]c2ccccc12)OC(C)C`, the growth was 92.2% (inactive).

Consider `O=c1ccn(C2CC(O)C(COC(c3ccccc3)(c3ccccc3)c3ccccc3)O2)c(=O)[nH]1` (stereo not given), for which the growth is 10.1% [100 µM] (inactive).

In the case of `O=C1Cc2c([nH]c3ccc([N+](=O)[O-])cc23)-c2ccccc2N1`, the growth is -33.8% (active).

Consider `Cc1ccc(CC(=O)O)c(C)c1`, for which the growth is 98% (inactive).

With `NC(=S)N/N=C/c1ccc(Cl)cc1`, the growth is 103% (inactive).

Consider `COc1ccc(NC(=S)/N=c2\oc3c(OC)cccc3cc2-c2cc3ccccc3[nH]2)cc1`, for which the growth was 93.1% (inactive).

With `O=C(NCCCNc1cc(-c2cn(-c3ccccc3)nc2-c2cccc(O)c2)ccn1)c1ccccc1`, the growth is 8.91% (active).

Regarding `CCOC(=O)CSc1nc2sc3c(c2c(=O)n1-c1ccc([N+](=O)[O-])cc1)CCCCC3`, the growth is 88.4% (inactive).

In the case of `O=[N+]([O-])c1ccc(/C=C/C2(CCl)OCCO2)cc1`, the growth was 76.2% (inactive).

On to `CSc1nc(Nc2cccc(NC(=O)/C(C#N)=C/c3c(Cl)cccc3Cl)c2)c(C#N)c(-c2cccc([N+](=O)[O-])c2)n1`, for which the growth was 58.3% (inactive).

Consider `CCOc1cc(F)c([N+](=O)[O-])cc1[N+](=O)[O-]`, for which the growth was -12.6% (active).

As for `CCCCC/C=C/C/C=C/CCCCCCCC1=NC(C)(C)CN1C(C)C`, the growth was 13.7% (inactive).

Take `NCCNc1ccc([N+](=O)[O-])cc1`: the growth was 91.9% (inactive).

`COc1cc2nc(Nc3cccc(F)c3)nc(Nc3cc(C)[nH]n3)c2cc1OC`: the growth was -54% [20 µM] (active).

Consider `CCOC(=O)c1c(C=O)nc2ccccc2c1/C=C/c1ccc(Cl)cc1`, for which the growth was 69.7% (inactive).

Take `O=C(c1ccccc1)N(C(=S)NCCc1ccc(Cl)cc1)c1ccc(Cl)cc1`: the growth was 23% (inactive).

With `CCN1C(=O)N(CC)C2C1NN=c1s/c(=C\c3cc4ccccc4[nH]3)c(=O)n12` (stereo not given), the growth was -62% (active).

As to `CCOC(=O)c1[nH]c2c(c1C)-c1[nH]c(=O)c(S(=O)(=O)c3ccccc3)cc1SC2`, the growth is 54.7% [100 µM] (inactive).

Regarding `COc1ccc(N2CCN(c3nc(-c4ccccc4)c(C#N)c(=O)[nH]3)CC2)cc1`, the growth was 55.2% (inactive).

`O=C1NC(=S)NC(=O)C1CC(=O)n1c(-c2ccccc2)nc2ccccc21`: the growth was 104% (inactive).

Regarding `COC(=O)C[C@@H]1CC=CC(=O)/C1=C(O)/C=C/c1ccccc1`, the growth was -10.7% (active).

For `Cn1c(C(N)=O)cc2c1-c1nc(NC3CCCCC3)ncc1CCC2`, the growth was 105% (inactive).

With `S=C(Cc1ccc(-c2ccccc2)cc1)N1CCOCC1`, the growth is 98.9% (inactive).

Consider `Cc1ccc(/C=C(\C#N)c2cc3ccccc3n2C)cc1`, for which the growth was 4.45% (active).

In the case of `CC(C)(C)n1cc(-c2ccnc(NCCNS(=O)(=O)c3cccc4ccccc34)c2)c(-c2cccc(O)c2)n1`, the growth is 71% (inactive).

Take `COc1ccc(/C=N/NC(=O)c2ccc(S(C)(=O)=O)cc2)cc1OC`: the growth was 54.1% (inactive).

With `O=C1CCC/C=C\C[C@H]2C=CC(=O)/C2=C/C[C@H](C/C=C\CC(F)(F)F)O1`, the growth was -16.6% (active).

On to `C/C(=N\Nc1ccc(Cl)cn1)c1ccc2ccccc2n1`, for which the growth was -15.3% (active).

Turning to `NC(=NCc1ccccc1)C(N=Nc1ccccc1)C(=O)NCc1ccccc1` (stereo not given), the growth was 72% (inactive).
